Source: PubChem BioAssay AID1347165 (National Center for Advancing Translational Sciences (NCATS), 2019)
The campaign covered roughly 220,000 compounds. About 5,700 (2.6%) were called active. Not shown: some 18% with an inconclusive outcome. Calls come from the whole dose curve; as a rule, active = well fitted inhibition curve with a large enough effect; inconclusive = small, poorly fitted or top-dose-only effect; inactive = no such curve, though single readings can be large or run the other way. For the sample, actives were picked, then their nearest neighbours and some compounds at random.

Target: Lysine-specific demethylase 5B (Homo sapiens) (UniProt Q9UGL1)
Sequence (Q9UGL1 whole entry, looked up): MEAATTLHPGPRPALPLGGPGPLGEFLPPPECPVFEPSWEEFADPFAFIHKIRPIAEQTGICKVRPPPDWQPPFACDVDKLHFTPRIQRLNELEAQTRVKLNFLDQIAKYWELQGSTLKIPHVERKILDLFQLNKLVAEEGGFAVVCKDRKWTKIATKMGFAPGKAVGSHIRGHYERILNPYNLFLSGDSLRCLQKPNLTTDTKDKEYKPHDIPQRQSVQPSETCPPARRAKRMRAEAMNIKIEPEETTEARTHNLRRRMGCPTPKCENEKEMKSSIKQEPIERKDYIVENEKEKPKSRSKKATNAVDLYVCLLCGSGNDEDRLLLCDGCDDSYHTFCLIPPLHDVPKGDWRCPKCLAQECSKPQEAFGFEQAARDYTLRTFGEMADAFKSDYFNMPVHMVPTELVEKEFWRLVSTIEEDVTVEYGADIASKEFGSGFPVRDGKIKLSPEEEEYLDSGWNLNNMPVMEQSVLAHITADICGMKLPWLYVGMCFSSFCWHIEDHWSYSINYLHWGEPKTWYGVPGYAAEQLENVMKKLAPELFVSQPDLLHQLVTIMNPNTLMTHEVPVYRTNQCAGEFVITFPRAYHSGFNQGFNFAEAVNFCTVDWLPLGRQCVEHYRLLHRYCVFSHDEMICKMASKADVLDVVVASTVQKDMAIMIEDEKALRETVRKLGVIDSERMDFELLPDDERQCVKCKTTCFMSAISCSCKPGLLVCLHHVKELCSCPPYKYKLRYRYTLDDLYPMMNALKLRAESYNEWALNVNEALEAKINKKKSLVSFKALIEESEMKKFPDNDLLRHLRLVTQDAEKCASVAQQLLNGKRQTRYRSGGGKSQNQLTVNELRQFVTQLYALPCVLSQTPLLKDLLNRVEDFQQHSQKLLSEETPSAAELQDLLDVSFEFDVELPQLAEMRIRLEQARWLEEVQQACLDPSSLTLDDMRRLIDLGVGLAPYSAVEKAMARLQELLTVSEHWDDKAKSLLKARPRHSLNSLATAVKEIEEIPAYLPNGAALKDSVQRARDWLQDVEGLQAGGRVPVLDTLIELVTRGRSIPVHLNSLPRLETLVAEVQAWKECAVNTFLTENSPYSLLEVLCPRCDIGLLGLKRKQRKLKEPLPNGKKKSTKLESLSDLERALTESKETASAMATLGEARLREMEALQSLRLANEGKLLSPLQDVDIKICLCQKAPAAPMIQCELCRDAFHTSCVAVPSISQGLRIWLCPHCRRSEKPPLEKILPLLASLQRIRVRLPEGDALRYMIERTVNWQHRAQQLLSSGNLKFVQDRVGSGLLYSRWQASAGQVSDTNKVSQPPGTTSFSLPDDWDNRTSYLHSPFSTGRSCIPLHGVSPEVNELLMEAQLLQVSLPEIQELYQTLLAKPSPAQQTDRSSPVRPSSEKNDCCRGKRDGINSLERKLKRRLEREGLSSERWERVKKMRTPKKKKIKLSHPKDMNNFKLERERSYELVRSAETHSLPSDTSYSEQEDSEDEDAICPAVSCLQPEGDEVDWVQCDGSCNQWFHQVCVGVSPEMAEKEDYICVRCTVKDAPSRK
Assay: Primary screen for KDM5B Histone Demethylases FDH-coupled qHTS; note: nearly all actives have a fitted effect of over 70% in size
Details: FDH-coupled NADH fluorescence (FDH is formaldehyde dehydrogenase); series mostly up to 57.7 µM
Description: Assay Submitter (PI): Qin Yan, Ph.D. (Yale University) and Xiaodong Cheng, Ph.D. (MD Anderson) This project was funded as part of the NCI NEXT Program and Chemical Biology Consortium (CBC) The histone demethylases, KDM5A and KDM5B catalyze the demethylation of lysine 4 on histone H3 (H3K4me3/2). They are overexpressed in a variety of cancers and have been implicated in cancer cell growth, metastasis, drug resistance, and tumor growth. KDM5A is amplified and overexpressed in breast and gastric cancer; and is translocated in leukemia. While KDM5B is highly expressed in human mammary tumors and breast cancer cell lines, but not in normal adult breast tissue. Moreover, knockdown of KDM5B leads to upregulation of tumor suppressor genes, including BRCA1. The goal of this project is to employ qHTS to identify selective small molecule inhibitors of KDM5A/B demethylase activity to better understand the role of KDM5 in cancer and to develop novel therapies. We employed an FDH-coupled assay previously reported by Sakurai et al. to monitor in vitro KDM5 demethylase activity. Compounds showing dose response inhibition are re-acquired, validated, and tested for non-specific interference with the formaldehyde dehydrogenase (FDH) counterscreen. True inhibitors are validated using an AlphaLisa secondary screen, which employs an H3K4(me2-1)-specific antibody to monitor demethylation of a biotin-tagged H3K4(me3) peptide substrate. Inhibitors are profiled against KDM4A and KDM6A AlphaLisa counterscreens to determine level of demethylase specificity; and against the TruHits counterscreen to eliminate non-specific inhibitory activity on the AlphaLISA detection method. Selective inhibitors identified from the primary and secondary screening are tested in cells using immunofluorescence to monitor global H3K4 tri-methylation as a measure of KDM5A/B inhibition. Early Translation Branch (ETB) National Center for Advancing Translational Sciences (NCATS), Rockville, MD National Institute of Health (NIH), Bethesda, Maryland [1] Sakurai, M et al. A miniaturized screen for inhibitors of Jumonji histone demethylases. Mol Biosyst. 2010 Feb;6(2):357-64. doi: 10.1039/b912993f. Epub 2009 Oct 8.
Materials: 1536-well Black, solid bottom, medium binding assay plate is purchased from Greiner Bio-one. The enzymes (KDM5B) and substrate (H3K4me3/2) are provided by the principal investigators. The buffer for this assay is composed of 50mM HEPES at pH 7.5 with 0.01% Tween-20. FDH coupled Demethylase qHTS protocol: Three microliter enzyme mix (buffer + 200nM KDM5BDeltaAP final concentration) is dispensed into the assay plate using the BioRAPTR Flying Reagent Dispenser (FRD; […]). Compound (at various final concentration) and control solution is pin transferred to the assay plate using the Kalypsys 1536-pin tool apparatus. The assay plate is incubated for 10 min at room temperature followed by addition of 1uL substrate mix (buffer + 100uM ascorbic acid, 50uM ferrous ammonium sulfate, 12.5uM H3K4Me3, 25uM a-ketoglutarate, 0.25 mM NAD+, 0.25 U/mL formaldehyde dehydrogenase using the FRD yielding a total reaction volume of 4 uL. Initial fluorescence (Read1) is detected using the PerkinElmer ViewLux plate reader equipped with 340 nm excitation and 450 nm emission filters. The final fluorescence (Read2) signal is obtained after 30 min of room temperature incubation. Delta RFU is calculated (Read2 - Read1) and is used to generated dose response curves.
Potency is the fitted concentration of half-maximal effect.

Potency, inactive:
CC(C)NC(=O)NC(=O)CSc1nc(-c2ccco2)nc2ccccc12, COc1nc2ccccc2nc1N1CCC(C(=O)NCc2ccccc2)CC1, O=C(/C=C/c1ccccc1)Nc1cccc2c1CCCC2, COc1ccccc1C(=O)NCCC(=O)N(C)Cc1cccnc1, O=C(NC1CCCN(c2cc(-c3ccc(Cl)cc3)[nH]n2)C1)c1ccccc1F (stereo not given), CN(CC(=O)NCc1ccc(F)cc1)C(=O)c1ccc2c(c1)nnn2C, CCOC(=O)c1ccc(NC(=O)CCn2ccn3nc4c(c3c2=O)CCCC4)cc1, CC(C)CC(=O)N1CCC(c2noc(-c3cnccn3)n2)C1 (stereo not given), CN(C)C(=O)c1cccnc1OC1CCN(C(=O)Cc2ccc(Cl)cc2)C1 (stereo not given), O=C(NCCc1c[nH]c2ccc(Cl)cc12)c1ccccc1, CCC(C)NC(=O)c1ccc(NC(=O)CC2SC(N3CCCCC3)=NC2=O)cc1 (stereo not given), O=C(NC1CCN(c2cc(-c3ccc(Cl)cc3)[nH]n2)CC1)c1ccccc1F, Cc1ccc(-c2nc(C#N)c(NCCCn3ccnc3)o2)cc1, Oc1ccc(-c2nc3ccc(Cl)cn3c2Nc2ccc3c(c2)OCO3)cc1, CC(=O)N1CCN(c2ccc3nnc(-c4ccc(C)cn4)n3n2)CC1, CCn1cc(C(=O)N2C[C@@H](COCC3CC3)[C@H](c3ccccn3)C2)cn1, Cc1cc(-c2cn(C)c(=O)n3cc(COc4ccccc4)nc23)ccn1, O=C(O)COc1ccc2c(=O)c(Oc3ccc(Cl)cc3)coc2c1, CCCCc1nc(SCC(=O)Nc2nnc(C(C)C)s2)n[nH]1, Cc1ccc2[nH]cc(CCNC(=O)c3ccc(F)c(F)c3)c2c1, Cc1ccccc1NC(=O)C(C)Sc1ccc(C(F)(F)F)cn1 (stereo not given), CCN(CCCNC(=O)c1nn(-c2ccc(OC)cc2)c(=O)c2ccccc12)Cc1ccccc1, COc1ccc(NC(=O)CSCc2ccc(F)cc2Cl)cc1, CN(c1ccccc1)c1cc(=O)c2ccnc(-c3ccc(CO)cc3)c2o1, Cc1cc(Nc2cccc(Cl)c2)n2nc(Cc3ccccc3)nc2n1, COC(=O)CNC(=O)c1nc(-c2ccc([S+](C)(=O)[O-])cc2)c2ccccn12, CCCCCCCCOc1ccc(C(=O)c2ccccc2O)c(O)c1, CN(C)C[C@@H]1CN(c2ccncn2)C[C@H]1NC(=O)c1cc(C2CC2)[nH]n1, O=Cc1cc(Cl)ccc1O, Fc1ccc(NC(=S)NCC(c2ccccc2)c2ccccc2)cc1, Cc1nc(C(=O)N2CC[C@H](N3CCN(C)CC3)[C@H](CCCO)C2)cs1, CCC1(C)Cc2nc3sc4c(=O)n(CC(=O)NCc5ccco5)cnc4c3cc2CO1 (stereo not given), O=C(CN1CCN(C(=O)c2ccc3ccccc3n2)CC1)NC1CC1, CCOc1ccc(CC(=O)NC2CCN(c3cc(-c4ccc(F)cc4)[nH]n3)CC2)cc1OCC, CN(C)C[C@@H]1CN(S(C)(=O)=O)C[C@H]1NC(=O)c1cccc(F)c1, COc1ccccc1NC(=O)C1CCN(c2nc3ccccc3nc2OC)CC1, CC(C)C1=NOC2(CCN(C(=O)c3ccccc3F)C2)C1 (stereo not given), CC(C)(C)c1ccc(C(=O)N2C[C@@H](CO)[C@H](c3ccccn3)C2)cc1, CSc1ccc(CCNc2nc(-c3ccccc3F)no2)cc1, CCCCCC1CC(COc2ccccc2)OC1=O (stereo not given), COC(=O)c1sccc1S(=O)(=O)Nc1ccc(OC)cc1, Cc1ccc(C(NC(=O)c2ccccc2Cl)C(Cl)(Cl)Cl)cc1 (stereo not given), CC(C)(C)C(=O)COC(=O)c1cc(-c2ccccc2)c(N2CCOCC2)s1, CSc1ncc(C(=O)NCCCc2ccccc2)c(C)n1, Cc1ccc(S(=O)(=O)NCCC(=O)Nc2cccc(S(N)(=O)=O)c2)cc1C, OCC#Cc1csc(CN2CCCC3(CCNCC3)CC2)c1, COCCn1c(C)nnc1-c1cc(-c2cccc(F)c2)ccn1, O=C(CNc1nc(Cl)nc2nc[nH]c12)NC1CC1, COc1ccc2c(CC(=O)N3CCc4cc(OC)c(OC)cc4C3)coc2c1, CC(C)CCNC(=O)NC(=O)CSc1nnc(-c2ccccc2)c(-c2ccccc2)n1, COc1cccc(CC(=O)NC2CCN(c3cn[nH]c(=O)c3)CC2)c1, O=C(N/N=C/c1ccccc1Cl)c1ccc(Cl)s1, CNC(=O)C(C)(C)N1CCC[C@H]1C(=O)N(C)Cc1ccccc1, O=S(=O)(Oc1ccccc1C(=S)N1CCOCC1)c1ccc(Cl)cc1, O=C(NCc1ccc(Cl)nc1)c1ccn2cncc2c1, COc1ccc(N2CC(c3noc(-c4cc(OC)c(OC)c(OC)c4)n3)CC2=O)cc1 (stereo not given), O=C(Nc1ccc(Cl)cc1)C1CCN(C(=O)c2ncn3c2COC(c2ccc(F)cc2)C3)CC1 (stereo not given), N#Cc1ccc(CCC(=O)Nc2ccc3ccccc3n2)cc1, NC(=O)c1ccc(NC(=O)C2(Cc3nc4ccccc4s3)CCCCC2)cc1

Potency, active:
O[C@@H]1C[C@@H](c2nc(-c3ccc4c(c3)OCO4)no2)N(Cc2ccc(-c3ccccn3)cc2)C1 25.1 µM, Cc1ccsc1C(=O)N1CCCC2(C1)Nc1cccnc1NC2=NC1CCCC1 (stereo not given) 25.1 µM, COc1ccc(-c2ncc3c(n2)OCCN(Cc2ccccc2)C3=O)cn1 28.2 µM, Cc1ccc(-c2ccc3nnc(CNC(=O)c4ccccn4)n3n2)cc1 31.6 µM, c1cc(-c2ccsc2)n2nc(C3CCCO3)nc2n1 (stereo not given) 25.1 µM, COc1ccc2cc(C(=O)N3C[C@@H](Oc4ccccc4)C[C@H]3C(=O)N3CCOCC3)[nH]c2c1 28.2 µM, COC(=O)c1cccc(NC(=O)N2CCc3c(nc4cc(-c5ccccc5)[nH]n4c3=O)C2)c1 11.2 µM, c1cc(-c2ccc3c(c2)OCCCO3)n2ncnc2n1 15.8 µM, CN(C)C[C@@H]1CN(c2ncccn2)C[C@H]1NC(=O)CCc1ccccc1 28.2 µM, O=C(c1cccc2[nH]ccc12)N1C[C@@H](CO)[C@H](c2ccccn2)C1 17.8 µM, N#CC1CCN(C(=O)c2nc(-c3ccc(Cl)cc3)c3ccccn23)CC1 25.1 µM
